Source: PubChem (National Center for Advancing Translational Sciences (NCATS))
TGFb SMAD3 inh = qHTS for Inhibitors of TGF-b; HepG2 CAGA-GFP TGF-b/SMAD3 reporter, GFP fluorescence, 18 h; TGF-beta stimulated, 500 pg/mL final; Potency, µM (doses to about 46.1 µM), most hits filed as inhibitors; hit rate 1.2% among 410,000; AID 588855, 2011; also: nearly all actives have a fitted effect of over 65% in size
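First, reporter cells (HEPG2 CAGA-GFP) rested 2 h at 37 degrees C. Next, compounds were pinned in and TGF-beta added to 500 pg/mL final. After 18 h, GFP was imaged per cell and summed per well.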
S2 tox = Viability Counterscreen for Primary qHTS for Inhibitors of ATXN expression; S2 cells (HEK-293 line with an ATXN2-luciferase reporter) viability, CellTiter-Fluor protease fluorescence, 24 h; Potency, µM (series often up to 56.7 µM), hits mostly cytotoxic; hit rate 0.49% among 400,000; AID 651635, 2014; also: nearly all actives have a fitted effect of over 40% in size
RORg inh = qHTS for inhibitors of ROR gamma transcriptional activity. Nuclear receptor ROR-gamma (Mus musculus), P51450. Drosophila S2 Gal4-RORgamma UAS-luciferase reporter, 20 h. Potency, µM (titrated, usually from 53.6 µM), actives largely listed as inhibitors. hit rate 5.4% among 310,000; also: nearly all actives have a fitted effect of over 60% in size
Target sequence (P51450 whole entry, looked up, the tested form may be a part): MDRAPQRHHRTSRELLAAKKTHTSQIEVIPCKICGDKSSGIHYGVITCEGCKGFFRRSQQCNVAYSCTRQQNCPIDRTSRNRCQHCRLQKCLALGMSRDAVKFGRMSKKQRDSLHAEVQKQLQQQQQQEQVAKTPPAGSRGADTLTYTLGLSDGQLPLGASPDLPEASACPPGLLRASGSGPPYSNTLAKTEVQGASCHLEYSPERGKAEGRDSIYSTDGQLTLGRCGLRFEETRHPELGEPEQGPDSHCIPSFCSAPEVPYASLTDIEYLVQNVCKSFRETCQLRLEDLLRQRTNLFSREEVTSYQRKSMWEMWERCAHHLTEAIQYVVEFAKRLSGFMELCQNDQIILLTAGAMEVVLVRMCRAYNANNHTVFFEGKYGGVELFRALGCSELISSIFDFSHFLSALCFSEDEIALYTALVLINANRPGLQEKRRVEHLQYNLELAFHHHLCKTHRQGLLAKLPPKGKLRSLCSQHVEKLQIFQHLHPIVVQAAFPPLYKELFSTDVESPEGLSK
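Read-out: Photinus luciferase luminescence; inhibitors lower reporter signal. Insect Schneider cells with Gal4-ROR gamma fusion under metallothionein promoter, UAS reporter; 700 uM final copper sulfate induction, 20 hr, ambient temperature.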
Gal4-VP16 FLuc = VP16 counterscreen qHTS for inhibitors of ROR gamma transcriptional activity. Drosophila S2 Gal4-VP16 UAS-luciferase, luminescence, 20 h. Potency, µM (titrated, usually from 53.6 µM), most hits filed as inhibitors. hit rate 3.5% among 310,000;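 also: Gal4-VP16 expression switched on by copper sulfate through the metallothionein promoter; nearly all actives have a fitted effect of over 50% in size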
ATXN2 expr inh = Primary qHTS for Inhibitors of ATXN expression; HEK-293 ATXN2-luciferase reporter, luminescence, 24 h; Potency, µM (top dose mostly 57 µM), most hits filed as inhibitors; hit rate 0.72% among 360,000; AID 1745845, 2022; also: nearly all actives have a fitted effect of over 55% in size
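ATXN2-luciferase reporter cells (luciferase flanked by upstream and downstream ATXN2 gene portions) were treated 24 h at 37 °C with compounds at up to 57 uM. SteadyGlo luminescence gave expression; GF-AFC fluorescence gave viability.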
HepG2 tox = qHTS for Inhibitors of TGF-b: Cytotox Counterscreen | HepG2 CAGA-GFP viability, ATP luminescence, 18 h | Potency, µM (doses to about 46.1 µM), hits mostly cytotoxic | hit rate 0.76% among 410,000 | AID 588856, 2011
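HepG2 CAGA-GFP cells (1000/well, DMEM with 1% FBS) received compound, then TGF-beta at 500 pg/mL final, and were incubated 18 hours at 37 degrees C. Viability was read by CellTiter-Glo luminescence. Media-only wells were set as complete cell-killing and DMSO as no toxicity.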
A number is an active result; n = inactive; u = inconclusive; x = not tested or not shown; ! = repeats disagree; [ ] = dose if it differs, or a comment. The list is not random: actives were taken first. Their share in the collection is about 6.3%. Calls follow the shape of the dose curve; as a rule, active = well fitted curve in the direction sought with a large enough effect; inconclusive = small, poorly fitted or top-dose-only effect, or another doubt; inactive = no such curve, though single readings can be large; an effect the other way counts as inactive or inconclusive.

SMILES	TGFb SMAD3 inh	S2 tox	RORg inh	Gal4-VP16 FLuc	ATXN2 expr inh	HepG2 tox
CC(C)(C)n1ncc2c(=O)n(CC(=O)NCc3ccccc3)cnc21	n	n	10µM	u	u	n
CNS(=O)(=O)c1cccc(C(=O)OCC(=O)c2ccc3c(c2)OCCO3)c1	n	n	x	x	17.8µM	n
CNC(=S)NNC(=O)c1cccn(Cc2ccc(Cl)cc2Cl)c1=O	x	x	n	n	x	x
Cc1ccc(S(=O)(=O)N(CC(=O)N2CCOCC2)c2ccc(C(C)C)cc2)cc1	n	n	n	n	n	n
Cc1cccc(NC(=S)NC(C)C(c2ccccc2)N2CCN(C)CC2)c1C (centres undefined)	n	n	11.2µM	n	n	n
Oc1cc(NCCN2CCOCC2)cc2cccnc12	u	u	x	x	31.6µM	n
Cc1ccc(F)cc1C(=O)N1CCCC(c2cc(C(=O)NCc3ccccc3)no2)C1 (centres undefined)	n	n	x	x	n	n
Cc1cccc(NC(=S)NNC(=O)c2ccco2)c1	n	n	n	n	n	n
COc1cc(/C=N/NC(=O)c2ccccn2)ccc1OC(=O)c1ccc(Br)cc1	n	n	n	n	n	n
CC(C)(C(=O)N[C@H](CO)c1ccccc1)C(=O)N[C@H](CO)c1ccccc1	n	n	2µM	n	n	n
CC1(C)Cc2c(c(N3CCOCC3)nc3snc(N)c23)CO1	10µM	u	u	n	n	n
COc1ccc2c(c1)C[C@]1(C)c3ccccc3C(=O)N(Cc3ccccc3)[C@H]21	11.2µM	u	x	x	u	n
Cc1cc(Nc2cc(F)ccc2C)nc(-n2nc(C)cc2C)n1	u	x	x	x	x	n
CCCCCCC1(C)NC(=S)N(c2ccccc2)N1 (centres undefined)	n	n	7.1µM	n	n	n
Cc1nc(-c2coc3cc(OCC(=O)O)ccc3c2=O)cs1	n	n	7.08µM	6.31µM	u	n
Cc1nc2ccccc2n1CC(=O)NC1CCCCCC1	n	n	n	20µM	x	n
C=CCSc1n[nH]c(-c2ccc(OCCC)cc2)n1	n	n	10µM	u	n	n
CCOc1ccccc1CNC(=O)c1sc2ncccc2c1-n1cccc1	u	n	x	x	n	n
COc1ccc(C(=O)Nc2ccc(S(=O)(=O)N(C)c3ccccc3)cc2)cc1	u	n	x	x	n	n
COc1ccc(-c2cccc(NS(=O)(=O)c3cc(C(F)(F)F)ccc3Cl)c2)nn1	u	n	x	x	n	n
COc1ccccc1CNC(=O)c1c(-c2ccccc2Cl)noc1C	n	n	n	n	n	n
Cc1cccc(CS(=O)(=O)c2ncc(Cl)c(C(=O)Nc3nnc(C(C)C)s3)n2)c1	11.2µM	28.2µM	0.0224µM	u	n	11.2µM!
O=C(CSc1cccc[n+]1[O-])N1CCCCCC1	n	n	n	n	n	n
COC1=CC(=O)c2c(ccc3ncnc(N)c23)C1=O	0.89µM	3.5µM	x	x	2.8µM	1.4µM
O=C(NC(Cc1c[nH]c2ccccc12)C(=O)Nc1ccc(OC(F)(F)F)cc1)c1cccs1 (centres undefined)	u	n	n	u	n[11.3 µM]	11µM
SMILES	TGFb SMAD3 inh	S2 tox	RORg inh	Gal4-VP16 FLuc	ATXN2 expr inh	HepG2 tox
Cc1cc(C)n(CCC(=O)N/N=C/c2ccc(O)cc2)n1	n	n	n	n	n	n
COc1ccc2nc(NC(=O)c3sc4nc(C)cc(C)c4c3N)sc2c1	n	n	0.04µM	u	x	n
CCCc1cc(-c2n[nH]c(C)c2-c2ccc(C(=O)OCC)o2)c(O)cc1O	14µM	u	u	n	u	n
C=CCNC(=S)N/N=C/c1ccc(C(F)(F)F)cc1	u	u	0.71µM	2.8µM	u	n
Cc1cccc(C)c1NC(=S)/C(=C(\[O-])c1cccs1)[n+]1ccccc1	n	n	u	20µM	n	n
CC(=O)Nc1ccc(/C=C/c2ccnc3ccccc23)cc1[N+](=O)[O-]	n	x	x	x	x	n
O=C1CS/C(=N/N=C/c2ccncc2)N1	n	x	n	n	n	n
CC(C)Nc1nc2c(S(=O)(=O)c3cccc(Cl)c3)nnn2c2ccsc12	n	x	x	x	x	n
CC1CCCCC1NC(=O)COc1ccccc1C#N (centres undefined)	n	n	x	x	n	n
CCc1cccc(C)c1NC(=S)NCC1CCN(c2ccc(OC)cc2)C1 (centres undefined)	u	n	6.3µM	7.1µM	u	n
CCc1nnc(NC(=O)c2nc(SCc3ccccc3F)ncc2Cl)s1	n	n	x	x	n	n
CO[C@H]1/C=C\O[C@@]2(C)Oc3c(C)c(O)c4c(O)c(c5c(nc6cc(C)ccn65)c4c3C2=O)NC(=O)C(C)=CC=C[C@H](C)[C@H](O)[C@@H](C)[C@@H](O)[C@@H](C)[C@H](OC(C)=O)[C@H]1C	x	x	x	x	n	x
O=C(CN1CCN(c2ccccc2F)CC1)Nc1ccc2c(c1)CCC2	n	n	n	22.4µM	n	n
COC(=O)c1sc2nc(C)cc(C)c2c1N	n	n	n	n	n	n
Cc1ccccc1-n1c(SCc2csc(Nc3ccccc3)n2)nnc1-c1cccnc1	u	u	u	u	n	n
CCCC(=O)N1CCCC(c2cc(C(=O)Nc3ccccc3)no2)C1 (centres undefined)	n	n	x	x	11.2µM	10µM
Cc1ccc(C(=O)NNc2cc(N3CCCC3)nc(N3CCCC3)n2)cc1	n	n	5.01µM	u	n	n
CC1(C(=O)Nc2cccc3cccnc23)CCN1Cc1csc2ccccc12 (centres undefined)	u	20µM	x	x	n	n
COc1ccc(OC)c(CNc2ncnc3c2nc2n3CCCC2)c1	n	x	x	x	x	n
CCN(c1ccccc1)S(=O)(=O)c1ccc(C(=O)Nc2cccc(C)n2)cc1	n	n	x	x	n	n
Cc1ccc2nc(-c3ccc(NC(=S)NCCC(C)C)cc3)sc2c1	n	n	x	x	x	n
Cc1ccc(S(=O)(=O)N2CCN(C(=O)CSC(=S)N3CCCC3)CC2)c(C)c1	11.2µM	u	x	x	u	10µM
COc1ccccc1-c1oc2ccccc2c1C#CC1(N)CCCCC1	u	25.1µM	x	x	u	n
Cn1c2ccccc2c2c3c(c4c5ccccc5n(CCC#N)c4c21)CNC3=O	x	x	x	x	6.9µM	x
Cc1onc(-c2ccccc2Cl)c1C(=O)Nc1nnc(-c2ccc(Cl)cc2Cl)s1	n	n	14.1µM	u	n	n
